From PubChem BioAssay (NCI)
The panel holds about 79,000 compounds, 15% with a hit somewhere; the sample as a whole holds those more often. Unmarked numbers belong to inactive results. Active and inactive are the calls of the source. Cut-off read from the data, not from the text of the source: active = growth inhibition above about 70%; inactive = the rest.

Test: NCI Yeast Anticancer Drug Screen. Data for the cln2 rad14 strain (AID 165);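 note: 0% = growth equal to vehicle treated cultures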
Conditions: S. cerevisiae cln2 rad14 strain, at 50.0 µM (retest, dose inferred, filed as 5.0), stronger effect = higher value
Outline: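 The screen exposed genetically defined yeast (cln2 rad14) to test compounds and scored growth inhibition relative to vehicle-treated controls.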

SMILES | growth inhibition
C=C(CCC(C)C1CCC2(C)C3=C(CC(O)C12C)C1(C)CCC(O)C(C)(C)C1CC3)C(C)C(=O)O (stereo not given) | 96% (active)
CC(=O)O[C@H]1CC[C@]2(C)C3=CC[C@]4(C)[C@@H](C(C)=O)CC[C@H]4[C@@]34C=C[C@]2(C1)C1C(=O)OC(=O)C14 (stereo not given in full) | 4%
CCC1(c2ccc(N3C(=O)c4ccccc4C3=O)cc2)CCC(=O)NC1=O (stereo not given) | 3%
O=C(NNS(=O)(=O)c1ccccc1)Nc1ccccc1 | 4%
CCN(CC)CCNc1c(C)ccc2cccnc12 | -14%
CCOC(=O)CCC(NC(=O)c1ccc(NC(OC)c2nc3cc(C(F)(F)F)ccc3nc2-c2ccccc2)cc1)C(=O)OCC (stereo not given) | 80% (active)
CCCC(O)C[N+](=O)[O-] (stereo not given) | 1%
O=C(Nc1cccc(Br)c1)Oc1cccc2cccnc12 | 99% (active)
C=C1CC(C)(COc2ccc3c(C)c(C)c(=O)oc3c2C)OC1=O (stereo not given) | 64%
Cc1cc(Br)c(N2C3=C(CC4=C2CCCC4=O)C(=O)CCC3)c(Br)c1 | 94% (active)
CCN(CC)CC(O)CNc1ccc(C)c2sc3ccccc3c(=O)c12 (stereo not given) | 99% (active)
COC1/C=C/OC2(C)Oc3c(C)c(O)c4c(c3C2=O)C(=O)C=C(NC(=O)/C(C)=C\C=C\C(C)C(OC=O)C(C)C(O)C(C)C(OC(C)=O)C1C)C4=O (stereo not given) | 3%
OC(c1cc2ccccc2o1)c1cc2ccccc2s1 (stereo not given) | 97% (active)
Nc1nnc(-c2cc([N+](=O)[O-])cc([N+](=O)[O-])c2)o1 | 20%
CC1SC(=S)N(c2ccc(Cl)cc2)C1=O (stereo not given) | 28%
